# Structures can show the parent of a compound that is named as a salt.
# Legend:
# Settings in all cases: 10 µM; exposure time 6 h
# [1] = test system: Danio rerio larvae (5 dpf); assay: difference in excitability vs DMSO (percentage points); higher = more excitable than DMSO
# How it was run: (§1)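 Wild-type 5 dpf zebrafish larvae in 96-well plates were given 100 µL egg water containing library compound at 10 µM final for 6 h. After 3 h of exposure, plates at 28.5 ℃ were photographed every 6 s during a 3-h programme of moving lines and 100 ms, 400Hz tones. Z-LaP Tracker (a DeepLabCut model) quantified each behaviour, averaged over 48 larvae per compound. Values are the compound mean minus the DMSO-vehicle control, in percentage points.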
# [2] = test system: Danio rerio larvae (5 dpf); assay: difference in startle response vs DMSO (percentage points); higher = stronger startle than DMSO
# How it was run: as §1
# [3] = test system: Danio rerio larvae (5 dpf); assay: difference in activity during first hour vs DMSO (percentage points); higher = more activity than DMSO
# How it was run: as §1
# [4] = test system: Danio rerio larvae (5 dpf); assay: difference in habituation to acoustic stimuli vs DMSO (percentage points); higher = more habituation than DMSO
# How it was run: as §1
# [5] = test system: Danio rerio larvae (5 dpf); assay: difference in combined optomotor response to red, green and blue moving lines vs DMSO (percentage points); higher = stronger optomotor response than DMSO
# How it was run: as §1
SMILES,difference in excitability [1],difference in startle response [2],difference in activity during first hour [3],difference in habituation to acoustic stimuli [4],difference [5]
CN(C)CCC=C1c2ccccc2COc2ccccc21 [Doxepin (hydrochloride)],9.9,-1.02,0.133,2.48,4.43
N=C(N)c1ccc(OCCCCCOc2ccc(C(=N)N)cc2)cc1 [Pentamidine],17,5.88,-2.12,0.725,5.19
CC(C)(C)NC(=O)[C@@H]1C[C@@H]2CCCC[C@@H]2CN1C[C@@H](O)[C@H](Cc1ccccc1)NC(=O)[C@H](CC(N)=O)NC(=O)c1ccc2ccccc2n1 [Saquinavir (mesylate)],9.2,-1.02,0.593,0.0845,-1.01
OCCN1C[C@H](O)[C@@H](O)[C@H](O)[C@H]1CO [Miglitol],8.03,3.24,-0.913,-2.04,8.24
Cc1cc(C#N)cc(C)c1Oc1nc(Nc2ccc(C#N)cc2)nc(N)c1Br [Etravirine],-2.94,0.144,10.9,-5.6,7.48
CC(=O)N[C@@H](CS)C(=O)O [N-acetyl-L-Cysteine],-2.2,3.63,14.1,-5.17,-0.176
CN/C(=N\CCSCc1nc[nH]c1C)NC#N [Cimetidine],-1.49,2.86,11.1,4.18,8.46
Cc1ccc(C(=O)c2ccc(CC(=O)O)n2C)cc1 [Tolmetin (sodium salt hydrate)],-2.25,2.51,13.8,1.94,7.94
CN1CCC[C@@H]1Cc1c[nH]c2ccc(CCS(=O)(=O)c3ccccc3)cc12 [Eletriptan],0.175,-8.65,6.02,-5.47,-0.217
Cc1ccc(NC(=O)c2ccc(CN3CCN(C)CC3)cc2)cc1Nc1nccc(-c2cccnc2)n1 [Imatinib (mesylate)],13.1,1.01,-9.06,5.17,-1.23
NS(=O)(=O)c1cc2c(cc1Cl)NCNS2(=O)=O [Hydrochlorothiazide],-7.7,3.06,2.42,1.66,2
Cc1nnc(C(=O)NC(C)(C)c2nc(C(=O)NCc3ccc(F)cc3)c(O)c(=O)n2C)o1 [Raltegravir (potassium salt)],-0.288,1.86,0.698,-5.1,5.8
CNC(=C[N+](=O)[O-])NCCSCc1ccc(CN(C)C)o1 [Ranitidine (hydrochloride)],-1.03,4.48,11.1,0.164,7.87
O=c1[nH]c2ccccc2n1CCN1CCN(c2cccc(C(F)(F)F)c2)CC1 [Flibanserin],17.7,11.6,9.81,-4.3,-0.569
CC#C[C@]1(O)CC[C@H]2[C@@H]3CCC4=CC(=O)CCC4=C3[C@@H](c3ccc(N(C)C)cc3)C[C@@]21C [Mifepristone],10.2,-2.97,-9.36,0.759,4.72
CCOC(=O)[C@@](C)(N)Cc1ccc(O)c(O)c1 [Methyldopate],14.5,1.24,-2.29,-2.04,-2.04
NS(=O)(=O)c1cc(Cl)c(Cl)c(S(N)(=O)=O)c1 [Dichlorphenamide],1.47,-2.89,-2.19,-4.78,-8.01
CC(=O)N[C@H]1[C@H]([C@H](O)[C@H](O)CO)OC(C(=O)O)=C[C@@H]1NC(=N)N [Zanamivir],1.36,-2.53,-16.7,1.69,-6.11
O=C1c2c(O)ccc(O)c2C(=O)c2c(NCCNCCO)ccc(NCCNCCO)c21 [Mitoxantrone (hydrochloride)],8.92,-11.2,-16.2,-16,-15.4
COc1ccc(CC(C)NCC(O)c2ccc(O)c(NC=O)c2)cc1 (stereo not given) [Formoterol (hemifumarate hydrate)],9.74,-13.1,49.1,-7.8,1.18
CCc1nn(CCCN2CCN(c3cccc(Cl)c3)CC2)c(=O)n1CCOc1ccccc1 [Nefazodone (hydrochloride)],9.32,-3.06,29.1,-9.41,-10.9
CC(=O)Oc1ccccc1C(=O)Nc1ncc([N+](=O)[O-])s1 [Nitazoxanide],12.9,-13.9,-14.8,-12.4,-17.8
Nc1nnc(-c2cccc(Cl)c2Cl)c(N)n1 [Lamotrigine],4.96,-1.15,-6.88,4.75,8.87
COCC(=O)Nc1c(I)c(C(=O)NCC(O)CO)c(I)c(C(=O)N(C)CC(O)CO)c1I (stereo not given) [Iopromide],3,-1.37,11.3,1.33,5.16
COc1cc2c(cc1Cc1cccc(Cl)c1F)c(=O)c(C(=O)O)cn2[C@H](CO)C(C)C [Elvitegravir],4.89,-9.84,6.05,0.943,-4.56
COc1cc(C)c(/C=C/C(C)=C/C=C/C(C)=C/C(=O)O)c(C)c1C [Acitretin],6.34,-12.5,50.6,-15.4,-20.9

SMILES,difference in excitability [1],difference in startle response [2],difference in activity during first hour [3],difference in habituation to acoustic stimuli [4],difference [5]
CN1CCN(CCCN2c3ccccc3Sc3ccc(C(F)(F)F)cc32)CC1 [Trifluoperazine (hydrochloride)],11.8,-1.73,23.8,-10.9,-0.14
CC1(C)O[C@@H]2C[C@H]3[C@@H]4C[C@H](F)C5=CC(=O)CC[C@]5(C)[C@H]4[C@@H](O)C[C@]3(C)[C@]2(C(=O)CO)O1 [Flurandrenolide],7.97,0.156,1.93,0.924,5.73
COc1cc2nccc(Oc3ccc(NC(=O)NC4CC4)c(Cl)c3)c2cc1C(N)=O [Lenvatinib],13.6,6.75,-8.05,1.57,10.3
Nc1nc(Cl)nc2c1ncn2[C@@H]1O[C@H](CO)[C@@H](O)[C@@H]1F [Clofarabine],-0.183,-0.201,0.725,2.7,1.77
CN(Cc1ccc(C(C)(C)C)cc1)Cc1cccc2ccccc12 [Butenafine (hydrochloride)],2.06,2.01,-10.7,0.859,-2.95
CC(C)Cn1cnc2c(N)nc3ccccc3c21 [Imiquimod],-4.08,8.27,-15,-2.3,-3.49
COCCCOc1ccnc(C[S+]([O-])c2nc3ccccc3[nH]2)c1C (stereo not given) [Rabeprazole (sodium salt)],2.22,-0.57,7.69,-4.65,15.4
Cn1c(=O)cc(N2CCC[C@@H](N)C2)n(Cc2ccccc2C#N)c1=O [Alogliptin (benzoate salt)],9.09,5.66,10.7,-0.862,0.5
CN(C/C=C/C#CC(C)(C)C)Cc1cccc2ccccc12 [Terbinafine (hydrochloride)],7.35,0.627,1.02,-1.41,-4.42
C[C@@H](O)[C@@H]1NC(=O)[C@H](CCCCN)NC(=O)[C@@H](Cc2c[nH]c3ccccc23)NC(=O)[C@H](Cc2ccccc2)NC(=O)[C@@H](NC(=O)[C@H](N)Cc2ccccc2)CSSC[C@@H](C(=O)N[C@H](CO)[C@@H](C)O)NC1=O [Octreotide (acetate)],11.3,-0.00387,-5.09,-0.654,0.73
CN1C2CCCC1CC(NC(=O)c1nn(C)c3ccccc13)C2 (stereo not given) [Granisetron (hydrochloride)],5.31,0.419,15,0.641,7.51
N[C@@H](CC(=O)N1CCn2c(nnc2C(F)(F)F)C1)Cc1cc(F)c(F)cc1F [(-)-Sitagliptin (phosphate)],10.7,-0.289,-10.7,-3.48,-5.35
CN(C)C/C=C/C(=O)Nc1cc2c(Nc3ccc(F)c(Cl)c3)ncnc2cc1O[C@H]1CCOC1 [Afatinib (maleate)],20.1,-1.05,-11.3,5.63,8.09
CCCN(CCC)CCc1cccc2c1CC(=O)N2 [Ropinirole (hydrochloride)],31.3,-0.638,-13.7,-1.82,-4.31
S=P(N1CC1)(N1CC1)N1CC1,0.228,0.991,4.02,0.555,1.07
CC(C)Cc1ccc(C(C)C(=O)O)cc1 (racemic) [(±)-Ibuprofen],15.5,-4.17,-2.46,3.85,6.34
CCCCCCOC(=O)NC(=N)c1ccc(NCc2nc3cc(C(=O)N(CCC(=O)OCC)c4ccccn4)ccc3n2C)cc1 [Dabigatran etexilate],7.34,2.07,-7.27,0.895,2.07
N=C(N)NC(=O)c1nc(Cl)c(N)nc1N [Amiloride (hydrochloride) (hydrate)],10.2,-1.2,-3.37,2.2,2.45
Cc1ccc(C(=O)Nc2ccc(CN3CCN(C)CC3)c(C(F)(F)F)c2)cc1C#Cc1cnc2cccnn12 [Ponatinib],7.08,-6.04,-11,-7.62,-12.5
O=C(CCCN1CC=C(n2c(=O)[nH]c3ccccc32)CC1)c1ccc(F)cc1 [Droperidol],29,-1.85,12.3,-7.94,-0.322
NC[C@H]1CC[C@H](C(=O)O)CC1 [Tranexamic Acid],6.95,8.18,13.1,1.19,10.9
OCCN(CCO)c1nc(N2CCCCC2)c2nc(N(CCO)CCO)nc(N3CCCCC3)c2n1 [Dipyridamole],1.25,3.31,10.2,-3.82,6.89
CCOC(=O)C1=C(C)NC(C)=C(C(=O)OC)C1c1cccc(Cl)c1Cl (racemic) [(±)-Felodipine],0.706,-2.36,-22.2,-10.8,-16.5
O=C1CN(/N=C/c2ccc([N+](=O)[O-])o2)C(=O)N1 [Nitrofurantoin],9.88,-2.07,8.16,4.03,8.98
CO[C@@]1(NC(=O)Cc2cccs2)C(=O)N2C(C(=O)O)=C(COC(N)=O)CS[C@@H]21 [Cefoxitin (sodium salt)],2.72,3.22,3,1.06,10.4
